Compound in this assay: Nc1ncnc2c1ncn2[C@@H]1O[C@H](COP(=O)(O)OP(=O)(O)OP(=O)(O)O)[C@@H](O)[C@H]1O [adenosine 5'-triphosphate]
Kind of assay: log2 fold change of tryptic peptide abundance, ligand vs vehicle (limited proteolysis) (log2 ratio); higher = more trypsin-susceptible (destabilized). The conditions noted are these: ligand concentration: 5 mM; sample: E. coli desalted lysate; replicate design: treated before aliquoting. The protocol: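 HT-PELSA: desalted E. coli K-12 BW25113 lysate (with 12 mM MgCl2) incubated with 5 mM ATP (pH 7) or water for 30 min at 25 C, then a 4 min trypsin pulse at 22 C. Peptides were quantified by DIA-MS (4 replicates). Value is the peptide log2 fold change (treated/control); negative = stabilized. Scale: negative = ligand-stabilized region.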
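Further: lysate desalted by size exclusion to strip endogenous ATP, peptide intensities built from DIA-NN precursor signals, and peptides missing any value discarded before comparison.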

In the case of “UniProt P80668 (peptide sequence: TAADHLTR, peptide start residue: 261)”, the log2 fold change is -1.12. For the target “UniProt P28903 (peptide sequence: DGCKVPFK, peptide start residue: 9)”, the log2 fold change was -0.869. Next, “UniProt P31129 (peptide sequence: SNMDVLTGLPGRR, peptide start residue: 129)”: -1.39; “UniProt P23840 (peptide sequence: HFIPVLTR, peptide start residue: 38)”: 0.387.

On to “UniProt P76273 (peptide sequence: CGISNVALTHFDGR, peptide start residue: 165)”, for which the log2 fold change worked out at 0.512.

As to “UniProt P77608 (peptide sequence: AAEQGEAIAPLR, peptide start residue: 16)”, the log2 fold change was found to be 0.736. With “UniProt P28861 (peptide sequence: ETAAGSLTGR, peptide start residue: 175)”, the log2 fold change is -1.31. Next, “UniProt P0AA41 (peptide sequence: LLAQQFEQHQIQKR, peptide start residue: 72)”: -1.05. Next, “UniProt Q46856 (peptide sequence: IDAAIAATR, peptide start residue: 323)”: -1.68; “UniProt P09546 (peptide sequence: IYAPVGTHETLLAYLVRR, peptide start residue: 539)”: 0.991.

For the target “UniProt P26646 (peptide sequence: ESTHEYLK, peptide start residue: 181)”, the log2 fold change came out at 0.217. As for “UniProt P10423 (peptide sequence: KSWHNVTGSTVIAAHEGK, peptide start residue: 90)”, the log2 fold change was -0.451. As for “UniProt P38097 (peptide sequence: VTVYEPQQAAAHSER, peptide start residue: 840)”, the log2 fold change is -1.32. Turning to “UniProt P45523 (peptide sequence: GTLIDGKEFDNSYTR, peptide start residue: 173)”, the log2 fold change is 0.527. Consider “UniProt P07118 (peptide sequence: TGNMMQPQLADKIR, peptide start residue: 582)”, for which the log2 fold change was determined as 2.07. The value for “UniProt P77376 (peptide sequence: VGLIGYGYASK, peptide start residue: 7)” was -1.01; that for “UniProt P25536 (peptide sequence: IVTGIEEQR, peptide start residue: 27)” was -1.03; that for “UniProt P43329 (peptide sequence: IAEELKTEPGGCIGYK, peptide start residue: 142)” was -2.41. Next, “UniProt P06720 (peptide sequence: CVEQLANWHKELEEYKK, peptide start residue: 299)”: -1.1.

Turning to “UniProt P16095 (peptide sequence: VGIGPSSSHTVGPMK, peptide start residue: 10)”, the log2 fold change was determined as 0.369. Take “UniProt P05707 (peptide sequence: VGSKHNSGYSAAK, peptide start residue: 146)”: the log2 fold change is -3.4.

“UniProt P0AA39 (peptide sequence: NILQSGER, peptide start residue: 198)”: the log2 fold change is -0.653. Turning to “UniProt Q46925 (peptide sequence: SQFAEAQR, peptide start residue: 53)”, the log2 fold change was -0.663.

Turning to “UniProt P08201 (peptide sequence: LIVSEDNK, peptide start residue: 359)”, the log2 fold change turned out to be 1.35. For “UniProt P30864 (peptide sequence: KIIASPDYISR, peptide start residue: 165)”, the log2 fold change was 1.32.

Turning to “UniProt P76909 (peptide sequence: SGLEGAFHQDPATLSGGQR, peptide start residue: 121)”, the log2 fold change stood at 0.631. With “UniProt P23865 (peptide sequence: VRLEILPAGK, peptide start residue: 315)”, the log2 fold change was 1.04.

Take “UniProt Q47147 (peptide sequence: QANRGEVALENTHPFTR, peptide start residue: 80)”: the log2 fold change is 0.755. “UniProt Q47146 (peptide sequence: GITLPSNSTGGVK, peptide start residue: 375)”: the log2 fold change was -0.706. Next, “UniProt P76542 (peptide sequence: VAEDWFATR, peptide start residue: 108)”: -0.902; “UniProt P77775 (peptide sequence: TGVVLAPDGGILGK, peptide start residue: 163)”: -0.725.

Source of the values: the supplement of paper PMC12819154, “High-throughput peptide-centric local stability assay extends protein–ligand identification to membrane proteins, tissues and bacteria” (Nature Structural & Molecular Biology, 2025).
